{"source": "PubChem BioAssay (Tox21)", "note": "Results filed as inconclusive are left out. A call without a number means that no potency is given here. Active and inactive are the calls of the source. Calls come from the whole dose curve. Potency is the fitted concentration of half-maximal effect.", "data": [{"test": "qHTS assay for small molecules that induce genotoxicity in human embryonic kidney cells expressing luciferase-tagged ATAD5 - cell viability (AID 651634); note: nearly all actives have a fitted effect of over 25% in size", "settings": "HEK293T ATAD5-luc cells viability, CellTiter-Fluor, 15.5 h; series mostly up to 83.3 µM", "from_the_text": "National Center for Advancing Translational Sciences [NCATS]\nNIH Chemical Genomics Center [NCGC]\nU.S. Environmental Protection Agency [EPA]\nNational Institutes of Environmental Health Sciences [NIEHS]\nNational Toxicology Program [NTP]\nU.S. Food and Drug Administration [FDA]\nEnhanced Level of Genome Instability Gene 1 (ELG1; human ATAD5) protein levels increase in response to various types of DNA damage. Using a luciferase reporter-gene tagged with ElG1, a cell-based assay [developed by Kyungjae Myung, NHGRI, NIH] was used to measure the induction of ATAD5 in human embryonic kidney cells (HEK293T). So, increase in luciferase activity can be used to identify the compounds that cause genetic stress. In addition to genotoxicity, these cells were also used to test for cytotoxicity by measuring the protease activity within live cells.\nTox21 Assay Protocol Summary:\nFor cytotoxicity screening, 2,000 cells in 5 uL/well were dispensed into white, solid-bottom 1536-well plates using a Multidrop Combi (Thermo Scientific) dispenser. Following transfer of 23 nL compound or DMSO vehicle by a pin tool, the plates were incubated 15.5 hr at 37C and 5% CO2. 1 ul CellTiter-Fluor reagent (Promega, Madison, WI) was then added to each plate and following 30 min incubation at 37C, fluorescence intensity was quantified on a ViewLux CCD-based plate reader.", "values": [{"smiles": "C=C[Si](C)(C)O[Si](C)(C)C=C", "Potency": "inactive"}, {"smiles": "COc1cc2c3cc1Oc1cc(ccc1O)C[C@@H]1c4c(cc(OC)c(O)c4Oc4ccc(cc4)C[C@@H]3N(C)CC2)CC[N+]1(C)C", "Potency": "inactive"}, {"smiles": "O=C(Nc1cccc(C2=NCCN2)c1)Nc1cccc(C2=NCCN2)c1", "Potency": "inactive"}, {"smiles": "O=C(O)Cc1cccc(-c2cc(CCCCCCc3ccc(O[C@H]4O[C@H](CO)[C@@H](O)[C@H](O)[C@@H]4O)c(-c4cccc(CC(=O)O)c4)c3)ccc2O[C@H]2O[C@H](CO)[C@@H](O)[C@H](O)[C@@H]2O)c1", "Potency": "inactive"}, {"smiles": "Cc1ccccc1N1CCN(CCc2nnc3n2CCCC3)CC1", "Potency": "inactive"}, {"smiles": "NC(=O)NC(=O)Cc1ccccc1", "Potency": "inactive"}, {"smiles": "Cc1nc([N+](=O)[O-])cn1-c1ccc([N+](=O)[O-])cc1", "Potency": "inactive"}, {"smiles": "CCCCC[Si](OCC)(OCC)OCC", "Potency": "inactive"}, {"smiles": "CCCCCCCCCOCC1CO1", "note": "(stereo not given)", "Potency": "inactive"}, {"smiles": "CO[Si](CCCCl)(OC)OC", "Potency": "inactive"}, {"smiles": "Nc1ccnc(=O)[nH]1", "Potency": "inactive"}, {"smiles": "CC(C)COC(=O)CC(C(=O)OCC(C)C)S(=O)(=O)O", "note": "(stereo not given)", "Potency": "inactive"}, {"smiles": "Cc1oc(=O)oc1CN1CCN(c2cc3c(cc2F)c(=O)c(C(=O)O)c2n3C(C)S2)CC1", "note": "(stereo not given)", "Potency": "inactive"}, {"smiles": "CN(C)CCOCCN(C)CCO", "Potency": "inactive"}, {"smiles": "COc1ccc(OC)c(NC(=O)CC(C)=O)c1", "Potency": "inactive"}, {"smiles": "COc1cccc2sc(N)nc12", "Potency": "inactive"}, {"smiles": "O=S(=O)(O)SSS(=O)(=O)O", "Potency": "inactive"}, {"smiles": "C1CCN2C[C@@H]3C[C@@H](CN4CCCC[C@@H]34)[C@H]2C1", "Potency": "inactive"}, {"smiles": "F[Si-2](F)(F)(F)(F)F", "Potency": "inactive"}, {"smiles": "CCN(Cc1cccc(S(=O)(=O)O)c1)c1ccccc1", "Potency": "inactive"}, {"smiles": "O=C(CN1CCN(Cc2ccc3c(c2)OCO3)CC1)N1c2ccccc2Sc2ccccc21", "Potency": "inactive"}, {"smiles": "COCC(=O)Nc1c(I)c(C(=O)NCC(O)CO)c(I)c(C(=O)N(C)CC(O)CO)c1I", "note": "(stereo not given)", "Potency": "inactive"}, {"smiles": "COc1cc2c(Nc3ccc(Br)cc3F)ncnc2cc1OCC1CCN(C)CC1", "Potency": "13.3 µM (active)"}, {"smiles": "Cc1nc(C)nc(N2C[C@@H](C)N(c3ccnc([C@@H](C)O)n3)[C@@H](C)C2)n1", "Potency": "inactive"}, {"smiles": "CC(=O)c1ccc2c(c1)CCCC2", "Potency": "inactive"}, {"smiles": "CC(C)COC(=O)/C=C/c1ccccc1", "Potency": "inactive"}, {"smiles": "CC(C)CCCC(C)CC=O", "note": "(stereo not given)", "Potency": "inactive"}, {"smiles": "O=C(/C=C/c1ccccc1)NCCO", "Potency": "inactive"}, {"smiles": "COC(=O)CCC(=O)O", "Potency": "inactive"}, {"smiles": "CC(C)(C)c1ccc(C=O)cc1", "Potency": "inactive"}, {"smiles": "CCS(=O)(=O)CCn1c([N+](=O)[O-])cnc1C", "Potency": "inactive"}, {"smiles": "CC(CC(=O)O)CC(C)(C)C", "note": "(stereo not given)", "Potency": "inactive"}, {"smiles": "O=CN1CCOCC1", "Potency": "inactive"}, {"smiles": "NS(=O)(=O)c1cc2c(cc1Cl)NC(C(Cl)Cl)NS2(=O)=O", "note": "(stereo not given)", "Potency": "inactive"}, {"smiles": "Cc1cccc(Nc2ccncc2S(=O)(=O)NC(=O)NC(C)C)c1", "Potency": "inactive"}, {"smiles": "CC(C)=CC(C)(C)C", "Potency": "inactive"}, {"smiles": "CC(=O)N(CC(O)CO)c1c(I)c(C(=O)NCC(O)CO)c(I)c(C(=O)NCC(O)CO)c1I", "note": "(stereo not given)", "Potency": "inactive"}, {"smiles": "CCC(CO)CO", "Potency": "inactive"}, {"smiles": "C[C@H](CCC(=O)O)[C@H]1CC[C@H]2[C@@H]3[C@H](O)C[C@@H]4C[C@H](O)CC[C@]4(C)[C@H]3C[C@H](O)[C@]12C", "Potency": "inactive"}, {"smiles": "CC(C)CCC(=O)CCC(C)C", "Potency": "inactive"}]}]}
